# Laboratory results from PubChem BioAssay (NCI).
# About 83,000 compounds went through this panel and 20% of them were active in at least one assay; those are over-represented in the sample as a whole.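 Compound tested at a single concentration for 48 hours in 96-well plates; a percent growth value below 10 was scored as active.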 A number with no mark means an inactive call. The source made the active and inactive calls.
# What was measured:
# Test in all cases: NCI-60 one-dose screen, 48 h (100 = growth as untreated, 0 = no growth, -100 = all killed)
# Details in all cases: 10 µM
# NCI-H23 lung = system: NCI-H23 lung
# NCI-H226 lung = system: NCI-H226 lung
# NCI-H322M lung = system: NCI-H322M lung
# HOP-62 NSCLC = system: HOP-62 NSCLC
# NCI-H460 lung = system: NCI-H460 lung
# NCI-H522 lung = system: NCI-H522 lung
# A549/ATCC NSCLC = system: A549/ATCC NSCLC
# 786-0 renal = system: 786-0 renal
# COLO 205 colon = system: COLO 205 colon
# DU-145 prostate = system: DU-145 prostate
Compound,growth (NCI-H23 lung),growth (NCI-H226 lung),growth (NCI-H322M lung),growth (HOP-62 NSCLC),growth (NCI-H460 lung),growth (NCI-H522 lung),growth (A549/ATCC NSCLC),growth (786-0 renal),growth (COLO 205 colon),growth (DU-145 prostate)
O=c1cc(-c2ccccc2)[nH]n1-c1nc2ccccc2[nH]1,56.1%,67.7%,49.9%,48%,20.7%,21.6%,30.7%,50.1%,106%,61.1%
COc1cc2nc(Nc3cccc(NC(C)=O)c3)nc(N)c2cc1OC,135%,90.9%,120%,94.4%,110%,93.2%,105%,94.7%,109%,90.2%
CCN(CC)CCC(CNc1c(C)cnc2cc(Cl)ccc12)c1ccc(Cl)c(Cl)c1 (stereo not given),63.7%,85.9%,51.8%,68.8%,63.8%,49.2%,64.1%,60.2%,-56.5% (active),73.8%
Cc1ccc(C(=O)Nc2cccc(F)c2)cc1NC(=O)C1(c2ncnc3[nH]ccc23)CC1,68.2%,67.4%,116%,67.4%,96.2%,61%,82.4%,110%,59.1%,106%
COc1ccc(-c2cc(-c3cccc(NS(C)(=O)=O)c3)nc(N)c2C#N)cc1,37.7%,62.8%,44.4%,52.3%,4.64% (active),-4.96% (active),33.6%,42.9%,-27% (active),5.82% (active)
Cc1ccc(NC(=O)Nc2c(Cl)cccc2Cl)cn1,109%,140%,119%,107%,106%,-10.6% (active),57.3%,113%,135%,123%
COc1ccc2c(c1)sc1nc(-c3ccccc3)c(-c3cccnc3)n12,88.4%,103%,113%,125%,102%,-22.7% (active),94.1%,96.9%,128%,107%
CCOC(=O)CNC(=O)CCCCSc1ncnc2nc[nH]c12,113%,94.5%,173%,96.2%,97%,102%,109%,97.9%,111%,113%
N=C(N)c1ccc(-c2ccc(-c3cccs3)o2)cc1,85.1%,67.5%,12.8%,64.7%,0.151% (active),61.9%,45.4%,62.3%,-97.4% (active),57.9%
COc1cc(NC(=O)CCSc2nc3ccc(C)cc3c(=O)n2Cc2ccccc2)cc(OC)c1OC,108%,27.4%,71.9%,9.27% (active),48.3%,65.2%,42.6%,72.6%,112%,83.6%
COc1ccc(-c2nc3sc(C4CC4)nn3c2/C=C2/C(=O)Nc3ccc(OC)cc32)cc1,82%,63.7%,61.6%,80.9%,77.7%,63.8%,75.5%,86%,88.5%,62.3%
Nc1ccn(C2CC(O)C(CO)O2)c(=O)n1 (stereo not given),105%,99.1%,223%,98.8%,102%,109%,108%,100%,108%,120%
CCOC(=O)CCC(NC(=O)c1ccc(N)cc1)C(=O)OCC (stereo not given),99.1%,103%,108%,96%,118%,80.5%,99.4%,110%,105%,112%
COc1ccc(-c2nn(-c3cccc(NC(=O)Nc4cccc(C(F)(F)F)c4)c3)cc2-c2ccncc2)cc1Cl,5.45% (active),25.7%,24.4%,25.2%,2.43% (active),-6.94% (active),7.5% (active),24.2%,1.37% (active),22%
O=[N+]([O-])c1cccc(-c2ncc(-c3ccc(Cl)cc3Cl)[nH]2)c1,104%,80%,131%,45.8%,84.1%,-14% (active),94.4%,66.8%,89.4%,40%
COc1ccc(-c2cc(-c3ccc(N(C)C)cc3)c(C#N)c(N3CCCC3)n2)cc1,93.6%,82.5%,92.3%,99.7%,69.9%,69.4%,77.2%,95.6%,65.9%,86.8%
O=S(=O)(NCCCNc1nccc(-c2c(-c3ccc(F)cc3)nc3sccn23)n1)c1ccc2ccccc2c1,66.2%,57.4%,49.6%,81.3%,22.7%,46.2%,28.9%,55.5%,10.1%,46.4%
CC1CC(=O)OC(C)C1 (stereo not given),102%,93.1%,103%,92.2%,104%,103%,95.8%,101%,112%,111%
CC12O[C@H](C[C@@H](O)[C@H]1O)n1c3ccccc3c3c4c(c5c6ccccc6n2c5c31)C(=O)N(CCCN)C4=O,28.9%,27.4%,56.3%,25.3%,10.4%,-2.33% (active),31.5%,53.9%,12.9%,60.8%
O=C1OCC2=C1C(c1cccc(Cl)c1)c1cc3c(cc1N2CCO)OCCO3 (stereo not given),19.6%,-5.85% (active),35.3%,26.7%,0.852% (active),-22.4% (active),13.8%,23.7%,-26.9% (active),-35.6% (active)
CCN(CC)CCC(CNc1c(C)cnc2cc(Cl)ccc12)c1ccc(Cl)cc1 (stereo not given),61.3%,102%,53.8%,66.2%,67.7%,31.7%,64.7%,58.2%,-45.5% (active),79%
Cc1cc(=O)[nH]c(N/N=C/c2ccccc2O)n1,78.6%,91%,-5.84% (active),61.3%,23.3%,77.3%,33.1%,93.4%,49.2%,78.8%
O=C(O)c1ccc(Cl)cc1Nc1ccc(F)cc1,92.7%,82.3%,38.1%,96.7%,76.8%,82.6%,86.4%,68.6%,95.7%,87.1%
CCOC(=O)C(NC(=O)C(Cl)Cl)C(O)c1ccccc1 (stereo not given),102%,93.1%,105%,82.8%,102%,122%,117%,129%,126%,102%
COc1ccc(-c2nn(-c3cccc(NC(=O)Nc4cc(C(F)(F)F)cc(C(F)(F)F)c4)c3)cc2-c2ccncc2)cc1Cl,5.1% (active),24.2%,4.66% (active),3.91% (active),-3.36% (active),-30% (active),0.691% (active),-12.8% (active),-88.9% (active),17.6%
CCCCCC(=O)c1ccc(OCCCN2CCN(C(=O)OCC)CC2)cc1,81.2%,73%,119%,108%,99.1%,101%,94.8%,97.5%,96.3%,107%
Cc1cccc(C)c1NC(=O)c1sc2nc3c(cc2c1N)C(=O)CCC3,65.6%,83%,46.4%,112%,25.4%,61.7%,35.6%,92.2%,15.2%,93.2%
Cc1cc(=O)n2nnc3c4ccccc4ccc3n12,94%,59.8%,96.3%,70%,83.9%,87.9%,60.2%,89.8%,8.79% (active),98.8%
